The values below come from PubChem BioAssay (NCI).

This is part of a sample that, as a whole, favours compounds with a hit. Of some 79,000 tested, about 15% had one in any assay. A number with no mark means an inactive call. The source made the active and inactive calls. Cut-off read from the data, not from the text of the source: active = growth inhibition above about 70%; inactive = the rest.

Test [1] can be described thus: NCI Yeast Anticancer Drug Screen. Data for the rad50 strain (AID 155).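 Note: 0% = growth of vehicle-only cultures of the same strain.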 The conditions noted are these: S. cerevisiae rad50 strain growth inhibition; at 50.0 µM; active compounds read high. The procedure, abridged:
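Relative growth inhibition (compound vs vehicle) was measured in yeast with a defined repair-gene alteration.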

The nature of test [2]: NCI Yeast Anticancer Drug Screen. Data for the mec2-1 strain (AID 157). To be noted: S. cerevisiae mec2-1 strain, at 50.0 µM, active compounds read high. In outline:
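mec2-1 yeast strain, carrying an alteration in DNA damage repair or cell cycle control, was exposed to compounds; growth inhibition was measured relative to vehicle-treated controls.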

Test [3] in a line: NCI Yeast Anticancer Drug Screen. Data for the sgs1 mgt1 strain (AID 161).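 Note: 0% = growth of cultures given vehicle only.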 To be noted: S. cerevisiae sgs1 mgt1 strain, at 50.0 µM, active compounds read high. The procedure, abridged:
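Compounds are added to genetically altered yeast, and growth is compared with cultures given vehicle alone to give percent inhibition.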

Test [4] is described as follows: NCI Yeast Anticancer Drug Screen. Data for the cln2 rad14 strain (AID 165).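 Note: 0% = growth equal to vehicle treated cultures.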 To be noted: S. cerevisiae cln2 rad14 strain, at 50.0 µM, active compounds read high. In outline:
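Yeast carrying cln2 and rad14 alterations (cell cycle control and DNA damage repair) were exposed to compounds. Growth inhibition was measured against vehicle-treated controls.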

Test [5] can be described thus: NCI Yeast Anticancer Drug Screen. Data for the bub3 strain (AID 167). The conditions noted are these: S. cerevisiae bub3 mutant strain, at 50.0 µM, active compounds read high. The procedure, abridged:
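Screening used yeast with an engineered genetic alteration affecting cell cycle control. Compound-exposed cultures were compared with vehicle cultures, and reduced growth was taken as inhibition.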

Test [6] in a line: NCI Yeast Anticancer Drug Screen. Data for the mlh1 rad18 strain (AID 175). To be noted: S. cerevisiae mlh1 rad18 strain growth inhibition; at 50.0 µM; active compounds read high. In outline:
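Growth inhibition of the yeast strain was measured after compound exposure and expressed relative to vehicle-treated controls. The strain carries defined defects in DNA damage repair.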

Regarding `O=C(O)C(C(=O)O)C(O)c1c2ccccc2cc2ccccc12` (stereo not given), the growth inhibition was -10.3% in test [1]; 16% in test [2]; -4.35% in test [3]; -47.6% in test [4]; 0.6% in test [5]; -1.05% in test [6].

`CN(C)c1ccc(/C=C/c2ccnc3ccc(Cl)cc23)cc1`: the growth inhibition in test [1] is 23%; in test [2] it was 22.5%; in test [3], 32.1%; in test [4], 5.85%; in test [5], 21.6%; in test [6], 34%.

As to `CCOC(=O)N1N=C(c2ccccc2)OC2(N3CCCC3)CCC(C(C)(C)C)CC12` (stereo not given), the growth inhibition is 11.1% in test [1]; 10.6% in test [2]; 9.4% in test [3]; -4.5% in test [4]; -4.25% in test [5]; 27.9% in test [6].

In the case of `CCOC(=O)CC1CN(C(=O)c2ccccc2)CCC12OCCO2` (stereo not given), the growth inhibition in test [1] is -3.4%; in test [2], -4.3%; in test [3], -4%; in test [4], -5.05%; in test [5], -2.35%; in test [6] it was -5.3%.

Turning to `O=C(Nc1cccc(Cl)c1)Nc1ccc(Sc2ccc(Cl)cc2)o1`, the growth inhibition in test [1] is 55.1%; in test [2], 7%; in test [3], 70.6% (active); in test [4], 29.9%; in test [5] it was 47.6%; in test [6] it was 69.8%.

As for `CN(NC(=O)CCCl)C1=NCCCCN1`, the growth inhibition was -6.6% in test [1]; -17.9% in test [2]; -4.95% in test [3]; 43.5% in test [4]; -0.5% in test [5]; 19.4% in test [6].

Consider `CCOc1ccccc1/C=C1\NC(=O)NC1=O`, for which the growth inhibition was -38.6% in test [1]; -35% in test [2]; -35% in test [3]; -14.9% in test [4]; 2.6% in test [5]; -6.7% in test [6].

For `O=CNC(Cc1ccccc1)c1ccc(OCc2ccccc2)cc1` (stereo not given), the growth inhibition in test [1] was 0.75%; in test [2], 5%; in test [3], 1.55%; in test [4], 31.1%; in test [5], 31.6%; in test [6], 16.9%.

On to `O=C(O)CN1C(=O)c2ccc([N+](=O)[O-])cc2C1=O`, for which the growth inhibition is -3.65% in test [1]; -0.2% in test [2]; 2.3% in test [3]; -8.2% in test [4]; -16.5% in test [5]; 4.25% in test [6].

For `COc1ccc(Cc2cc3c(cc2OCC(=O)Nc2ccccn2)OCO3)cc1`, the growth inhibition in test [1] was 22.2%; in test [2], -1.95%; in test [3], 6.25%; in test [4], 19.3%; in test [5], -3%; in test [6], 8.1%.

As for `CC(=O)C(CCN(C)C)c1ccc2c(c1)CCc1ccccc1-2` (stereo not given), the growth inhibition was 13.3% in test [1]; 5.65% in test [2]; 19.4% in test [3]; -8.45% in test [4]; 13.3% in test [5]; 27.6% in test [6].

Consider `Cc1cc(N/N=C/c2ccnc3ccccc23)c2cc3c(cc2n1)OCO3`, for which the growth inhibition in test [1] was 43.4%; in test [2], 18%; in test [3], 23.4%; in test [4] it was 27%; in test [5], 31.7%; in test [6], 20.9%.

On to `NCCCC(NC(=O)CCCCCCCCN=C(N)N)C(O)CCCCCCCCN=C(N)N` (stereo not given), for which the growth inhibition in test [1] was 20.9%; in test [2] it was 14.8%; in test [3] it was 4.55%; in test [4] it was -6.8%; in test [5] it was 22.3%; in test [6], 0.75%.

For the compound `Cc1cc(N(CCC#N)CCC#N)ccc1/C=C(\NC(=O)/C=C/c1ccccc1)NC(=O)Nc1ccc(Cl)cc1`, the growth inhibition in test [1] was 13.5%; in test [2], 2.75%; in test [3], -17.9%; in test [4], 10.8%; in test [5] it was 12.5%; in test [6] it was 29.2%.

As to `O=C1CCCCCCCCCCC1Br` (stereo not given), the growth inhibition in test [1] was 43.2%; in test [2], 3.15%; in test [3], 34.4%; in test [4] it was 31.9%; in test [5], 23.3%; in test [6] it was 21.4%.

Consider `CNC(=O)SCC(N)C(=O)O` (stereo not given), for which the growth inhibition in test [1] was 1.25%; in test [2] it was -4.85%; in test [3], -8.3%; in test [4] it was -16.4%; in test [5], -0.9%; in test [6] it was 2%.

For the compound `CC(C)C(=O)c1ccccc1Cl`, the growth inhibition in test [1] is 2.85%; in test [2], -7.05%; in test [3] it was -2.45%; in test [4], -0.35%; in test [5], 2.7%; in test [6] it was -8%.

Take `C#CC(C)(C)OCC(O)CCl` (stereo not given): the growth inhibition in test [1] is 1.85%; in test [2], 5.65%; in test [3] it was 1.65%; in test [4], -28.8%; in test [5], -15.4%; in test [6], 2.45%.

Take `O=P1(O)c2ccccc2CSCc2ccccc21`: the growth inhibition is 24.4% in test [1]; -7.35% in test [2]; -11.8% in test [3]; -2.8% in test [4]; -2.65% in test [5]; -31.8% in test [6].

With `Cc1cc(C)nc(NS(=O)(=O)c2ccc(NC(=O)C(Cl)(Cl)Cl)cc2)n1`, the growth inhibition in test [1] was -34%; in test [2] it was -24.6%; in test [3] it was -35.4%; in test [4] it was -13%; in test [5], -42%; in test [6] it was -39.8%.
